The nature of assay [1]: Counterscreen for APE1 Inhibitors: Fluorescent Dye Displacement Validation Assay (AID 1707).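 Further: plate controls were ThO with dsDNA and no compound for no effect and ThO without dsDNA for full effect.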 Put shortly:
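Counterscreen flags promiscuous DNA binders: compounds displacing ThO from duplex DNA (abasic THF site, 50 nM) reduce 540 nm emission (480 nm excitation). ThO 250 nM final; Tris-HCl pH 7.5 with NaCl, MgCl2 and Tween-20.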

The target of assay [2] is Endonuclease 4 (Escherichia coli (strain K12)) (UniProt P0A6C1). Kind of assay: Counterscreen for APE1 Inhibitors: qHTS Validation Assay for Inhibitors of Endonuclease IV (AID 1708). Further: on the % scale 0 is the no-effect control and ±100 the full control effect. The method in brief: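 Enzyme (2 nM) + compound, 15 min RT; add 50 nM TAMRA/BHQ-2 THF-site dsDNA; kinetic read ex525/em598, 3 reads/60 s; activity = read 3 − read 1. Buffer Tris pH 7.5, 50 mM NaCl, 2 mM MgCl2, DTT, Tween-20.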

Assay [3] in a line: qHTS for differential inhibitors of proliferation of Plasmodium falciparum line GB4 (AID 1816).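 Further: potency means the concentration at half of the fitted maximal effect; parasite growth measured after 72 h incubation.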 To be noted: Potency: Plasmodium falciparum GB4 proliferation inhibition. Background: Quantitative high-throughput screening tests each substance at several concentrations.
Assay [4] in a line: qHTS for differential inhibitors of proliferation of Plasmodium falciparum line 3D7 (AID 1876). Further: potency means the concentration at half of the fitted maximal effect.
A short description of assay [5]: qHTS for differential inhibitors of proliferation of Plasmodium falciparum line Dd2 (AID 1882).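 Further: series mostly up to about 29 µM; plate controls were DMSO vehicle for no effect and 0.29 µM artemisinin for full effect; nearly all actives have a fitted effect of over 65% in size.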 The conditions noted are these: Potency: Plasmodium falciparum Dd2 proliferation inhibition. Put shortly: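 SYBR Green DNA fluorescence (ex 485, em 535 nm) after overnight lysis quantifies parasite growth; compound exposure lasted 72 h at 37 C on infected red cells at 2.5% hematocrit, 0.3% parasitemia (final). Artemisinin 0.29 uM and vehicle wells define normalization.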

The target of assay [6] is Ferritin light chain (Equus caballus) (UniProt P02791). Kind of assay: qHTS Validation Assay for Identification of Novel General Anesthetics (AID 2323). Further: series mostly up to about 77 µM; on the % scale 0 is the no-effect control and ±100 the full control effect. Put shortly:
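Normalized fluorescence response, scaled between free 1-AMA and 1-AMA/apoferritin complex, fitted to a four-parameter Hill equation for concentration-effect values. Binding mix: 10 uM horse-spleen apoferritin, 50% saturated 1-AMA in PBS; read 380/535 nm after 10 min.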

Assay [7] deals with ATP-dependent DNA helicase Q1 (Homo sapiens) (UniProt P46063). The assay can be described thus: qHTS Validation Assay for Inhibitors of RecQ-Like Dna Helicase 1 (RECQ1) (AID 2353).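 Further: plate controls were DMSO vehicle for no effect and enzyme-free control for full effect.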 The method in brief:
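RECQ1T1 50 nM; forked duplex (20 bp + 30-nt ss tails) 200 nM, ATP 2 mM final; pH 8.0, 2 mM MgCl2, 2.5 ug/ml poly(dI-dC); 15 min compound preincubation; discontinuous kinetic read over 2 h at RT.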

Assay [8] in a line: Quantitative high throughput screen for delayed death inhibitors of the malarial parasite plastid, 96 hour incubation (AID 488745). Further: potency means the concentration at half of the fitted maximal effect; nearly all actives have a fitted effect of over 70% in size. The method in brief:
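Readout is firefly luciferase luminescence from an integrated reporter in P. falciparum; lower signal marks inhibited growth. Cultures at 2% hematocrit and 0.1% parasitemia were treated with compound across two generations (96 h, 37 C, 5% CO2).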

Assay [9] addresses Transient receptor potential cation channel subfamily V member 1 (Homo sapiens) (UniProt Q8NER1). The assay can be described thus: HTS Assay for Compounds that Act as Enhancers of the Vanilloid Receptor 1 (AID 488979). Further: 0% is about no effect. The method in brief: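 TRPV1-expressing cells loaded with Fluo-8 calcium dye; compounds added and calcium influx read kinetically for 3 min (agonist phase), then capsaicin at EC20 added and read 2 min more for enhancement. Fluorescence ex 480/em 520 nm.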

The target of assay [10] is Thyrotropin-releasing hormone receptor (Homo sapiens) (UniProt P34981). Kind of assay: qHTS for Small Molecule Agonists and Allosteric Enhancers of Human TRH Receptor: Validation Screen for Agonists (AID 493127;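 active means calcium activation more than 3 SD above the typical response in the agonist read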;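 further: intracellular calcium rise by fluo-8 fluorescence before TRH EC20 addition; 0% is about no effect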). To be noted: TRH receptor agonist cell assay; at 2 µM; active compounds read high. The method in brief:
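Compounds are added by online pintool to dye-loaded TRHR cells while fluorescence is recorded every second. A rise in calcium signal during the agonist read marks activation; a later 10 nM TRH addition (EC20) serves the separate enhancer mode.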

The target of assay [11] is Galactokinase (Homo sapiens) (UniProt P51570). Kind of assay: qHTS Validation Assay for Inhibitors of Human Galactokinase (GALK) (AID 493189). Further: 0% is about no effect. The method in brief: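 Enzyme activity is inferred from ATP consumption: human GALK phosphorylates galactose (100 uM) using 35 uM ATP for 1 h at room temperature, and luciferase-based Kinase-Glo Plus reports unconsumed ATP.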
Chain of Galactokinase (Homo sapiens) (P51570 whole entry, looked up): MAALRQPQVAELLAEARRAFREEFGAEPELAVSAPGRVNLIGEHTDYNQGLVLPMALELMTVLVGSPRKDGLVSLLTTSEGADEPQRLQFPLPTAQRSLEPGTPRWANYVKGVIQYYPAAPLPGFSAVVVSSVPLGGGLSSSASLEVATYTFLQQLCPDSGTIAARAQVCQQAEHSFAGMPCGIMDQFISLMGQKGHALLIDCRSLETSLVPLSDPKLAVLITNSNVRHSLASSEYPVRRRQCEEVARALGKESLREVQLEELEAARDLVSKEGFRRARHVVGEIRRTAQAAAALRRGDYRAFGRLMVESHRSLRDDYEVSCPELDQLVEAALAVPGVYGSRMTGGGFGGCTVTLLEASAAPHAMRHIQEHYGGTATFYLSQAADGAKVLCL
Assay [12] in a line: Validation screen for small molecules that induce DNA re-replication in SW480 colon adenocarcinoma cells (AID 504364). Further: 0% is about no effect. The method in brief:
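Image-based qHTS: compounds were incubated with SW480 cells for 48 hr, nuclei stained with Hoechst, and per-nucleus fluorescence intensity scanned to flag cells with excess DNA content.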

Assay [13] deals with Voltage-gated inwardly rectifying potassium channel KCNH2 (Homo sapiens) (UniProt Q12809). Kind of assay: qHTS Assay for Small Molecule Inhibitors of the Human hERG Channel Activity (AID 588834).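 Further: top concentration of the series differs between compounds; on the % scale 0 is the no-effect control and ±100 the full control effect; lower thallium flux fluorescence means stronger hERG block; nearly all actives have a fitted effect of over 50% in size.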 The method in brief: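 Homogeneous FluxOR thallium flux assay using hERG-expressing U2OS cells (BacMam). Compound treatment about 10 minutes preceded stimulation; reduced fluorescence taken as channel block.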

For assay [14], the target named is Rap guanine nucleotide exchange factor 3 (Homo sapiens) (UniProt O95398). The assay can be described thus: Counterscreen qHTS for antagonist of cAMP-regulated guanine nucleotide exchange factor 3 (EPAC1) (AID 1645888).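 Further: fluorescence loss as bound BODIPY-GDP is released from Rap1B; % of control where 0% means no effect.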 Put shortly:
(§1)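 Measured: fluorescence of BODIPY-GDP bound to Rap1B, which falls as exchange proceeds. Conditions include 50 uM competing GDP, 5 and 30 min reads, and a later cAMP challenge for antagonist detection.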
For orientation: A counterscreen serves to expose hits that act by an unwanted route or on another target.

The target is the same in assay [15]. The assay can be described thus: Counterscreen qHTS for agonist of cAMP-regulated guanine nucleotide exchange factor 3 (EPAC1) (AID 1645889). Further: % of control where 0% means no effect; nearly all actives have a fitted effect of over 40% in size. The method in brief:
as §1

Assay [16] in a line: Stat Signaling Pathway (AID 446; active means well fitted curve in either direction with a large enough effect, not every such curve was filed as active;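 further: ME-180 cervical cancer cells given 40 pM IL-6 alongside compound; SIE-controlled beta-lactamase reporter measured as 460/530 nm FRET emission ratio; on the % scale 0 is the no-effect control and ±100 the full control effect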). Put shortly: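 FRET read-out (405 nm excitation, 460/530 nm emission) of a beta-lactamase reporter under a STAT-inducible element in ME-180 cervical carcinoma cells. Cells with compound receive 40 pM IL-6 for 5 h. Values are normalised to AC90 stimulation and AC90 JAK-inhibitor controls.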
The target in assay [17] is Glucocorticoid receptor (Homo sapiens) (UniProt P04150). The assay can be described thus: GR-GFP Redistribution (AID 450;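 active means compounds whose dose series gives a full or clear partial fitted curve of increased nuclear translocation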; further: potency means the concentration at half of the fitted maximal effect). To be noted: U2OS GR-GFP nuclear translocation, laser cytometry, 2 h.
Chain of Glucocorticoid receptor (Homo sapiens) (P04150 whole entry, looked up): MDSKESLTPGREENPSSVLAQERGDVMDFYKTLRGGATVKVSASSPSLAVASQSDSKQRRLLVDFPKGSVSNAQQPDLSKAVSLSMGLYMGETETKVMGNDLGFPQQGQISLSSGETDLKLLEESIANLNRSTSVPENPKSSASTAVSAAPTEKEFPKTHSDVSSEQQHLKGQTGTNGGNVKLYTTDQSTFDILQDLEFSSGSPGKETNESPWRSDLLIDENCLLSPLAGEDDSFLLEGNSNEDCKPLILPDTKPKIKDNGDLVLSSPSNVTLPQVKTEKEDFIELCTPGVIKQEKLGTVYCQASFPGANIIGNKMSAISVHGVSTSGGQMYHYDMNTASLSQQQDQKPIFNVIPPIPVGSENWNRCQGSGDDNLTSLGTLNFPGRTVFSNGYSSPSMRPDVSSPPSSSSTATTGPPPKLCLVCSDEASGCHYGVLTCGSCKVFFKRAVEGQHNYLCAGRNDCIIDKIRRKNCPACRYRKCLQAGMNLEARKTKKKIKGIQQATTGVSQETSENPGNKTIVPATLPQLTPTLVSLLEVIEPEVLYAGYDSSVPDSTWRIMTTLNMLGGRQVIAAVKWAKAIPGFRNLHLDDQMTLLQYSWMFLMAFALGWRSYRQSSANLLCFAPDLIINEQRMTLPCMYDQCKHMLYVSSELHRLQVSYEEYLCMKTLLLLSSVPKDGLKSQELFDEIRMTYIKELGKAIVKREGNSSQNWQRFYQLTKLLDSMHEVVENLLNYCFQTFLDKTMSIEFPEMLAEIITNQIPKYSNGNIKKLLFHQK
Assay [18] shares this target. The assay can be described thus: GR-EFC Redistribution (AID 451; calls by dose curve; further: potency means the concentration at half of the fitted maximal effect). The conditions noted are these: CHO-K1 GR-EFC translocation, beta-gal luminescence, 2 h. The method in brief:
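CHO-K1 cells stably expressing nuclear-localized β-gal enzyme acceptor and GR fused C-terminally to the enzyme donor fragment; ligand-driven nuclear translocation restores β-gal by complementation. Compounds titrated up to 46 uM final, 2 h at 37 °C; luminescence read.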

Assay [19] addresses Mitogen-activated protein kinase 10 (Mus musculus) (UniProt Q61831). The assay can be described thus: JNK3 AlphaScreen Assay (AID 530; active means well fitted curve in either direction with a large enough effect, not every such curve was filed as active;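 further: kinase came from lysate of stimulated human HepG2 cells; signal reports phosphorylation of biotinylated GST-cJun 1-79 at Ser73 with 10 µM ATP; series mostly up to about 57 µM; on the % scale 0 is the no-effect control and ±100 the full control effect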). The method in brief:
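Phosphorylation of biotinylated GST-cJun(1-79) at Ser73 is measured by AlphaScreen proximity luminescence. Enzyme is JNK3 in HepG2 lysates activated with interleukin-1beta and tumor necrosis factor alpha; ATP is 10 uM final.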
Background: Bead proximity is the source of the signal in Alpha formats.

Assay [20] has as its target 3',5'-cyclic-AMP phosphodiesterase 4B (Homo sapiens) (UniProt Q07343). The assay can be described thus: qHTS Assay for Inhibitors of PDE-IV (AID 607; active means well fitted activation curve with a large enough effect in the main read-out, with a control signal flat, not every such curve was filed as active; further: % of control where 0% means no effect). The method in brief:
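Cell-based read-out of cAMP via a modified cyclic nucleotide-gated channel and membrane potential dye (535/590 nm) in HEK293 cells expressing PDE4 endogenously. Compounds tested up to 22.9 uM final; 100 uM RO 20-1724 reference.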

Assay [21] addresses Guanine nucleotide-binding protein G(i) subunit alpha-1 (Homo sapiens) (UniProt P63096). The assay can be described thus: qHTS Assay for Inhibitors of RGS12 GoLoco Motif Activity (Green Fluorophore) (AID 879).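 Further: 0% = labeled peptide with Gαi1 and full inhibition = labeled peptide alone without protein; negative values mean loss of peptide binding seen as reduced polarization.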 The method in brief: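 A drop in FITC polarization marked displacement of the FITC-tagged RGS12 GoLoco peptide (10 nM) from Gαi1 (50 nM). Compounds were incubated 10 min at room temperature in Tris pH 7.5 buffer containing 150 mM NaCl, 0.1 mM GDP and 0.05% NP40; unlabeled peptide titration served as control.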

A short description of assay [22]: qHTS Assay for Identification of Small Molecule Antagonists for Thrombopoietin (TPO) Signaling Pathway (AID 918). Further: potency means the concentration at half of the fitted maximal effect; nearly all actives have a fitted effect of over 60% in size. The conditions noted are these: TPO-dependent cell signaling reporter, antagonist mode. The method in brief:
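Inhibitors of TPO signaling are sought by stimulating IL-3-starved murine Ba/F3 cells (human TPO receptor, Glycoprotein IIb-driven luciferase) with TPO at its EC50 of 26 pM alongside compound. After 24 hrs at 37 C, reporter luminescence is measured.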

The target in assay [23] is Muscarinic acetylcholine receptor M1 (Rattus norvegicus) (UniProt P08482). Kind of assay: qHTS Assay for Antagonists of Acetylcholine Muscarinic M1 Receptor: Measurement of IP-One Response (AID 944). Further: nearly all actives have a fitted effect of over 75% in size. Put shortly:
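Antagonist mode with rat M1 receptor transfected into CHO cells. Compound is added first for 10 min, carbachol at its EC80 follows for 30 min, and lysis reagents then allow TR-FRET detection of accumulated IP1.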

Assay [24] deals with Pyruvate kinase (Leishmania mexicana) (UniProt Q27686). Kind of assay: qHTS Validation Assay for Inhibitors of Leishmania Mexicana Pyruvate Kinase (AID 945).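 Further: 0% = DMSO only neutral control wells.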 Put shortly: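 Compounds are tested as eight-point concentration series. Reactions contain 0.2 nM LmPYK E451W, 0.5 mM PEP, 0.1 mM ADP, 7 mM MgCl2 and 50 mM KCl at pH 7.2, run 1 h at room temperature, then read by PKLight luminescence.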

Assay [25] has as its target Pyruvate kinase PKM (Homo sapiens) (UniProt P14618). The assay can be described thus: qHTS Assay for Activators of Human Muscle Pyruvate Kinase (AID 954; active means well fitted curve in the direction sought with a large enough effect, not every such curve was filed as active;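 further: 0% = uninhibited enzyme and -100% = no enzyme or full thiadiazolimine inhibition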). The method in brief: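 ATP production by PKM2 detected via luciferase luminescence after 1 h room-temperature reaction (0.1 nM enzyme, PEP at Km 0.5 mM, ADP 0.1 mM, pH 7.2 imidazole buffer). Inhibition scaled to no-enzyme control; activation referenced to 0.3 nM enzyme wells.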

Assay [26] addresses Alpha-galactosidase A (Homo sapiens) (UniProt P06280). The assay can be described thus: Counterscreen for Glucocerebrosidase Inhibitors: qHTS Assay for Human alpha-Galactosidase at pH 4.5 (AID 992). Further: 0% is about no effect. Put shortly: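 Fluorogenic 1536-well qHTS at pH 4.5 (citrate, Tween-20): 2 nM enzyme, 80 uM 4-MU-alpha-galactoside, 20 min room temperature, NaOH/glycine stop. Titration 0.7 nM to 77 uM, data normalized to no-enzyme and full-activity controls, Hill-fitted AC50.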

For assay [27], the target named is alpha-glucosidase (Oryza sativa, rice) (UniProt Q653V4). Kind of assay: Counterscreen for Glucocerebrosidase Inhibitors: qHTS Assay for Rice alpha-Glucosidase at pH 5.0 (AID 997).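 Further: 0% = full activity with enzyme and -100% = basal without enzyme.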 The method in brief:
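Endpoint fluorogenic assay at pH 5.0: compounds (0.7 nM to 77 uM) titrated against 4 nM rice enzyme and 400 uM 4-MU-alpha-glucoside for 20 min at room temperature; NaOH/glycine stop, read ex 365/em 440 nm, Hill-fitted AC50.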

Assay [28] addresses DNA repair nuclease/redox regulator APEX1 (Homo sapiens) (UniProt P27695). Kind of assay: qHTS Validation Assay for Inhibitors of the Human Apurinic/apyrimidinic Endonuclease 1 (APE1) (AID 1705). Put shortly: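 Substrate: 50 nM final fluorophore/quencher THF-abasic duplex. Enzyme preincubated with compounds 15 min, RT. Progress derived from fluorescence difference, third minus first kinetic read.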

Assay [29] is described as follows: qHTS for differential inhibitors of proliferation of Plasmodium falciparum line 7G8 (AID 1815).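 Further: potency means the concentration at half of the fitted maximal effect; parasite growth measured after three days of incubation.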
The target in assay [30] is M-phase phosphoprotein 8 (Homo sapiens) (UniProt Q99549). The assay can be described thus: qHTS Validation Assay for Inhibitors for MPP8 Chromodomain Interactions with Methylated Histone Tails (AID 488949). Further: potency means the concentration at half of the fitted maximal effect; nearly all actives have a fitted effect of over 55% in size. Put shortly: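 Chemiluminescent proximity assay: histidine-tag capture via nickel acceptor beads, biotin peptide via streptavidin donor beads. Protein and peptide each at 50 nM, pH 7.4, with 30 min incubations at room temperature for complex formation, compound exposure and bead binding.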
Chain of M-phase phosphoprotein 8 (Homo sapiens) (Q99549 whole entry, looked up): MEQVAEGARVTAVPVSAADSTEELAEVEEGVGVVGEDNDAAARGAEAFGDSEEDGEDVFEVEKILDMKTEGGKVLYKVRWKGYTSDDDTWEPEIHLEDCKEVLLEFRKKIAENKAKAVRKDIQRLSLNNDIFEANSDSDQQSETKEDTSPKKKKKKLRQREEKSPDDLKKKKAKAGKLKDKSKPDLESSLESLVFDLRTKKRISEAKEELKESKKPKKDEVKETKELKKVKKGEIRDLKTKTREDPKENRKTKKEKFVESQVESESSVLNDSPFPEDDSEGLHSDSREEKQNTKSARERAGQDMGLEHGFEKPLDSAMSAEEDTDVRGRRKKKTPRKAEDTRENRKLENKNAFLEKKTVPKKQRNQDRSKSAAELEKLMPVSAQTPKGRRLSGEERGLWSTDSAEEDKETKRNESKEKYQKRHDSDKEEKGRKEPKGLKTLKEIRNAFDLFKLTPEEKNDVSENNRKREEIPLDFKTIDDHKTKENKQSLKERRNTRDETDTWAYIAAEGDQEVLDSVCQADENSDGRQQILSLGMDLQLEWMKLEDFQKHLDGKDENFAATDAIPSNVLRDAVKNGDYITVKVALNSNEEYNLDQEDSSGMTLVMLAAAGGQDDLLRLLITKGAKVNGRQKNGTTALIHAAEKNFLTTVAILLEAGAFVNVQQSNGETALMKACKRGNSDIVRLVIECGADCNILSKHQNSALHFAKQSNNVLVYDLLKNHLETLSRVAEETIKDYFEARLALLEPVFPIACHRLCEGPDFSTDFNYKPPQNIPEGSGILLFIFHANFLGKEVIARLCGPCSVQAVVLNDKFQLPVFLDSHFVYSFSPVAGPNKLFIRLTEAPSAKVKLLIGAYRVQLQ

Values without a mark were called inactive. Results filed as inconclusive are left out. The source made the active and inactive calls. Unless noted, the call rests on the fitted dose curve; in most records, active means well fitted curve in the direction sought with a large enough effect; inconclusive means small, poorly fitted or top-dose-only effect, or another doubt; inactive means no such curve, though single readings can be large; an effect the other way counts as inactive or inconclusive. Bounds are passed on as bounds.

Our source for the outcome, Potency and activation values is PubChem BioAssay (NCATS).

Chain of Rap guanine nucleotide exchange factor 3 (Homo sapiens) (O95398 whole entry, looked up): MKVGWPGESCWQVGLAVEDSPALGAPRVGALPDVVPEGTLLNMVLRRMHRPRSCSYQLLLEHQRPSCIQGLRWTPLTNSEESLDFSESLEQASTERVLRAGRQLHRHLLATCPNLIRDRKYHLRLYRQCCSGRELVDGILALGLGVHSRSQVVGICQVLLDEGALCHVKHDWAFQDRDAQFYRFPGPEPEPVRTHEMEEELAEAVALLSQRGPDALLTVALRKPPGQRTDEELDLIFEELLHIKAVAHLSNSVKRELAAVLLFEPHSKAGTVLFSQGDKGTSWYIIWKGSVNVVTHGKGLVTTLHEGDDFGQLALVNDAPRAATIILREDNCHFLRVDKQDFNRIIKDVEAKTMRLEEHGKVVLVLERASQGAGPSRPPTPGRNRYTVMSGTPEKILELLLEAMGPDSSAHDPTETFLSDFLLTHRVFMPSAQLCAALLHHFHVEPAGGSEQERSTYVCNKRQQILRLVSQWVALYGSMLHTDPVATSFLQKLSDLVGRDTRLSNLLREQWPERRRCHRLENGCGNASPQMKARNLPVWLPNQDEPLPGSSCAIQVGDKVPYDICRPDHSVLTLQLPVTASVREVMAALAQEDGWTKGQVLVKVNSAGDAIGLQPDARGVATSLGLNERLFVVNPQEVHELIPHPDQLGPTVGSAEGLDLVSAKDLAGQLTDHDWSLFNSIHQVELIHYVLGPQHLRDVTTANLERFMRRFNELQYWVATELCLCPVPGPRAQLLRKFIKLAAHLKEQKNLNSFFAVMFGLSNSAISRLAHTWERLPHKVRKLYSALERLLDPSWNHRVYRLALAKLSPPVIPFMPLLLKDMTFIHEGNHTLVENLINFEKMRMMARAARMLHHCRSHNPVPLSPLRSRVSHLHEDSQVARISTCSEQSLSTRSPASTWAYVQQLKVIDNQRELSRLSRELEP
Chain of Thyrotropin-releasing hormone receptor (Homo sapiens) (P34981 whole entry, looked up): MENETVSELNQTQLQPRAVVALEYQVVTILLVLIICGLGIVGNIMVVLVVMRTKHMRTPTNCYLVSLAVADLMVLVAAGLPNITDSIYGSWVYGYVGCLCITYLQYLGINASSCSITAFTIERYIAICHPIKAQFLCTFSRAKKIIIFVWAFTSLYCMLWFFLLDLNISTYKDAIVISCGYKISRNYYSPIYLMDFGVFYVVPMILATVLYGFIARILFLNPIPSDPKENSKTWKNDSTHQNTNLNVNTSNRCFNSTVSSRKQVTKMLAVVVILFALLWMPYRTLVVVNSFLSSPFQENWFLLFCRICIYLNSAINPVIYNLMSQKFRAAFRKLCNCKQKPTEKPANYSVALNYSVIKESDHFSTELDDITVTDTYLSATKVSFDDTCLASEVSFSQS
Chain of ATP-dependent DNA helicase Q1 (Homo sapiens) (P46063 whole entry, looked up): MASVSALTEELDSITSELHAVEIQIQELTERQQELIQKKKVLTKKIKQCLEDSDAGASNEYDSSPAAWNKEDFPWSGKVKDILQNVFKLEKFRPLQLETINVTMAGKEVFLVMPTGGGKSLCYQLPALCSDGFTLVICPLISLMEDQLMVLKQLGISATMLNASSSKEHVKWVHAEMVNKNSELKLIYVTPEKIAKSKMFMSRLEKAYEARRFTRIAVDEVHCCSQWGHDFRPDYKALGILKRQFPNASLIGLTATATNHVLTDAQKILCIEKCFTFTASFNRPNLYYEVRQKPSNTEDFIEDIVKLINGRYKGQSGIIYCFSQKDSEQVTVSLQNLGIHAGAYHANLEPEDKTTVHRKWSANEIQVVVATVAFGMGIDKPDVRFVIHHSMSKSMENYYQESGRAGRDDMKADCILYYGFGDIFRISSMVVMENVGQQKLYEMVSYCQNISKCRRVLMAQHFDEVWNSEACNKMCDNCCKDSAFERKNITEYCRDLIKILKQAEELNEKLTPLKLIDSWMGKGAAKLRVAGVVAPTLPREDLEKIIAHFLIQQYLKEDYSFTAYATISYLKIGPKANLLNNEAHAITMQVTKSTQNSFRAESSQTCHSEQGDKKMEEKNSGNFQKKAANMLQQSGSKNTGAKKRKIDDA
Chain of Ferritin light chain (Equus caballus) (P02791 2-175 limits assumed): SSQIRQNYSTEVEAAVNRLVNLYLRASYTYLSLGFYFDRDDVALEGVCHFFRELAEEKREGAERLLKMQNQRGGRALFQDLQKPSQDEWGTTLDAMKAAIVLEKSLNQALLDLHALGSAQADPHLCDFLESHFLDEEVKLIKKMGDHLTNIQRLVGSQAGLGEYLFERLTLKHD
Chain of Muscarinic acetylcholine receptor M1 (Rattus norvegicus) (P08482 whole entry, looked up): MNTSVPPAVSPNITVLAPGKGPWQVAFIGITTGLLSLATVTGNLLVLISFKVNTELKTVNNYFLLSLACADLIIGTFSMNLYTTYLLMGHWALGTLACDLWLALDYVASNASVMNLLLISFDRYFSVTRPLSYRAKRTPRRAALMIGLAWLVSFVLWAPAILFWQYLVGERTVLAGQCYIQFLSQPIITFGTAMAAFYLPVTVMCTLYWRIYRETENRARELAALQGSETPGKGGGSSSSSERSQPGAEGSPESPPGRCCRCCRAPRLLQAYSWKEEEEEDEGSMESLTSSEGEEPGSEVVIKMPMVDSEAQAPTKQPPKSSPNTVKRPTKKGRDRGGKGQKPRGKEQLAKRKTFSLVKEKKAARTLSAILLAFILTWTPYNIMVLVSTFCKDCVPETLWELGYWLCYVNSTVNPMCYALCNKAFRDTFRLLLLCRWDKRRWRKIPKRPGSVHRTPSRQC
Chain of Guanine nucleotide-binding protein G(i) subunit alpha-1 (Homo sapiens) (P63096 whole entry, looked up): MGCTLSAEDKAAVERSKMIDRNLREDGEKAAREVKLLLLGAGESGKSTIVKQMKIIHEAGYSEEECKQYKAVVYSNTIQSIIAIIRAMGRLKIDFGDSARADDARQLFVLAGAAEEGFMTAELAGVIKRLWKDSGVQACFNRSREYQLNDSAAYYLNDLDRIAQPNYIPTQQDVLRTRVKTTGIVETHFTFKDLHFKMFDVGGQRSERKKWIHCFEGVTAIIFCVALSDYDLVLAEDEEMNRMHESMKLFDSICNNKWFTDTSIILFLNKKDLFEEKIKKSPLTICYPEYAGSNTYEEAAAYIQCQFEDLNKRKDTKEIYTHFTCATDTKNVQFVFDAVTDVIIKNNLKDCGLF

`Nc1nc(Cl)nc2c1ncn2[C@@H]1O[C@H](CO)[C@H](O)[C@H]1O`: the outcome in assay [1], in assay [6], in [7], in assay [9] and in [11] was inactive. The Potency entry in assay [2], in assay [5], in [12] and in assay [13] was “inactive” throughout. Besides, the Potency was 11.2 µM (active) in assay [3], 7.08 µM (active) in assay [4] and 5.22 µM (active) in assay [8]. For the same compound, the activation in [10] was 1.31%.

On to `CCOC(=O)C1CN(S(=O)(=O)c2ccc(C)cc2)c2ccccc2O1` (centres undefined), for which the Potency result in assay [14] was “inactive”.

With `O=C(COc1ccc(Cl)cc1Cl)NNC(=S)NCc1ccco1`, the Potency result in [14] is “inactive”.

With `COc1ccc(-c2n[nH]c(C)c2-c2ccccc2OC)c(O)c1`, the Potency result in assay [14] and in [15] was “inactive” throughout.

As to `CC(C)C[C@H](N)CSSC[C@@H](N)CC(C)C`, the outcome in [16], in [24], in [25], in assay [26], in [27] and in [1] was inactive. In addition, the compound was classed as inactive in assay [6], in assay [7] and in assay [11]. The Potency in assay [17] is above 46 µM; in assay [18] it was above 46 µM; in [22] it was 12.6 µM (active); in assay [29], 14.1 µM (active); in assay [3], 10 µM (active); in assay [30], 50.1 µM (active). The Potency result in assay [19], in [20], in assay [21], in [23], in assay [28] and in assay [12] was “inactive” each time. Also, the activation in assay [10] was 6.19%.
